Laboratory results published in PubChem BioAssay AID1508600 (Functional Genomics Laboratory (NCATS/FGL), 2020).
The whole screen tested about 53,000 sequences, of which about 3,700 (7%) were called active. Only a selection was taken, and actives are over-represented in it overall. A number with no mark means an inactive call.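 How the source made its calls: active means gene knockdowns whose robust z-score for IL-1 alpha signal is at least 2 or at most -2, so actives lie on both sides; inactive means the rest.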

assay: Components of the Cytosolic LPS Sensing Pathway: Gene Identification via Genome-wide siRNA Screen; details: RAW264.7 macrophages, IL-1a HTRF, actives lie on both sides, screened at 100 nM (by protocol), cells primed 5 h with Pam3CSK4 first;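 further: robust z of the log signal after scaling to non-targeting control siRNA wells of the plate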
Procedure, shortened: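 RAW264.7; siRNA 100 nM final, RNAiMAX, 48h 37 degrees C; Pam3CSK4 5 h; LipidA + TransIT-TKO 24 h; IL-1a HTRF; CellTiter-Glo viability; robust z vs negative-control median.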

| Sequence | z-score |
| --- | --- |
| GGAUUUAGGCCUUAUCAUCTT against Atf3 | -2.12 (active) |
| GGGACUGUACCCAGUUUAATT against Ccl27a | 1.62 |
| GGAUGCUGAAGUGAAGGACTT against Myt1 | -0.157 |
| GCACUCAGCUAGGUGAAGATT against Hnrnpul1 | -0.186 |
| CGGGCUCAGGUAAAACUCUTT against Ddx31 | -0.217 |
| GGACGACGACUUUUUAAAATT against Pnmal1 | 2.18 (active) |
| GGACAAAAACAAAUGUGAGTT against 4933417A18Rik | -2.43 (active) |
| CCUCACCCUUUCCAAAAAATT against Polr2f | -1.03 |
| GCCGGCUGUAUUCAGUACGTT against Hoxc9 | 3.06 (active) |
| GCGAUAUGAAUAUCAUCUUTT against Fbxo22 | -0.0727 |
| GGCUGGUUUAUUUGUGGACTT against Cemip2 | 0.574 |
| GAGACAUCCUCUUCACCAUTT against Olfr495 | -1.25 |
| GCUACAAAGAGUAAAACUGTT against Zfp251 | 1.01 |
| CGCAAUGCUGGAUUAUUUATT against Ceacam2 | 0.628 |
| GCACUACCAAGGCGAUAACTT against Tspan18 | -0.624 |
| GGAAAUCGAGAGAAAUUCATT against Tead2 | 2.07 (active) |
| GGGACAGAAAGGAAAGACUTT against Ndufb4 | 0.0331 |
| GCAAUUUGCUCAUCUCUAATT against Dcc | 1.89 |
| GGAUCUCCUGCUUGAACUGTT against Adam33 | 2.79 (active) |
| CGUGUUCAAAAGAGUUUUCTT against Sos1 | 1.22 |
| GGCUGUCAGUGUUUACAGGTT against Srd5a1 | -0.247 |
| GCAUAUGGACUUUCUGUCATT against Iws1 | -0.157 |
| GCUUGGUGGGUUUGUUGAUTT against Slc28a1 | -0.113 |
| GGAAAGACAAAGAACUCUATT against Ssu72 | -0.535 |
| GGGUUUGUUAAGUCCUGUGTT against Gsdmc | -2.09 (active) |
| CGACACUCAAUGUGAACUUTT against Grtp1 | -0.881 |
| GUUCUUCUCUGUUGGUGCUTT against Vmn1r24 | -2.12 (active) |
| GCAAAGUUCACCUAAUUGGTT against Lipc | -1.03 |
| GGGCUUAUGGAGUUGUAAATT against Avpi1 | -0.633 |
| CGAGAUGUACCUUGAUACUTT against Idh3a | 1.44 |
